miR122 inh: raises miR-122 sensor activity in Huh7 cells; Huh7 psiCHECK-miR122 Renilla luciferase sensor, 48 h; activation, % at 12.5 µM; 340,000 tested, 0.14% active;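 active means mean activation of 30% or more, with every replicate also reaching 30%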;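 further: 0% = median of neutral control wells and 100% = median of positive control wells; higher luciferase signal means stronger suppression of miR-122 activity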
The depositor's hits bear a star. Only a selection was taken, and hits are over-represented in it overall.

SMILES | miR122 inh
C[C@H]1CN([C@@H](C)CO)C(=O)c2cc(C#CC(C)(C)O)cnc2O[C@@H]1CN(C)C(=O)C1CC1 | -2
CC(C)C#Cc1ccc2c(c1)O[C@H](CN(C)C(=O)c1ccncc1)[C@H](C)CN([C@H](C)CO)S2(=O)=O | 53*
CCN(CC)c1ccc(C(=C2C=CC(=[N+](CC)CC)C=C2)c2ccc(N(CC)CC)cc2)cc1 | 38*
COc1ccc(C#Cc2cnc3c(c2)C(=O)N([C@H](C)CO)C[C@H](C)[C@H](CN(C)CC2CCCC2)O3)cc1 | 12
C[C@H]1CN([C@@H](C)CO)C(=O)c2cc(C#CC3CCCC3)cnc2O[C@@H]1CN(C)C(=O)C1CCC1 | -4
CCN1CCN(Cc2ccc(NC(=O)c3ccc(C)c(NC(=O)c4c[nH]c5cc(C(F)(F)F)ccc5c4=O)c3)cc2C(F)(F)F)CC1 | 33*
CC(C)CC#Cc1cnc2c(c1)C(=O)N([C@H](C)CO)C[C@H](C)[C@@H](CN(C)C(=O)Cc1ccccc1)O2 | -22
CCC(=O)Nc1ccc2c(c1)C(=O)N(C)C[C@H](OC)[C@@H](C)CN(C(C)=O)[C@@H](C)CO2 | -3
C[C@H]1CN([C@@H](C)CO)C(=O)c2cc(C#Cc3cccc(F)c3)cnc2O[C@@H]1CN(C)CC1CCOCC1 | 4
Cc1noc(C)c1NC(=O)N(C)C[C@H]1Oc2cc(C#CCC(C)C)ccc2S(=O)(=O)N([C@@H](C)CO)C[C@H]1C | -54
C[C@H](CO)N1C[C@H](C)[C@H](CN(C)Cc2ccc(C(=O)Nc3ccccc3N)cc2)Oc2ccc(NC(=O)C3CC3)cc2CC1=O | -165
COc1ccccc1-c1ccc2c(c1)O[C@@H](CN(C)S(=O)(=O)c1ccccc1)[C@H](C)CN([C@H](C)CO)S2(=O)=O | -9
CCCN(C)C[C@@H]1Oc2ncc(C#CC3CCCCC3)cc2C(=O)N([C@@H](C)CO)C[C@H]1C | 2
C[C@H](CO)N1C[C@H](C)[C@H](CN(C)S(C)(=O)=O)Oc2cc(-c3ccccc3F)ccc2S1(=O)=O | 7
C[C@@H]1CN([C@H](C)CO)S(=O)(=O)c2ccc(-c3ccc(C(=O)N(C)C)cc3)cc2O[C@H]1CN(C)C(=O)C1CCOCC1 | -15
C[C@H]1CN([C@@H](C)CO)S(=O)(=O)c2ccc(C#CC3CC3)cc2O[C@@H]1CN(C)Cc1ccccn1 | -66
Cc1ccc(S(=O)(=O)N(C)C[C@H]2Oc3cc(-c4cccc(F)c4)ccc3S(=O)(=O)N([C@@H](C)CO)C[C@H]2C)cc1 | -4
CO[C@@H]1CN(C)C(=O)c2ccc(NC(=O)NC(C)C)cc2OC[C@H](C)NC[C@H]1C | -4
CO[C@@H]1CN(C)C(=O)c2cc(NC(C)=O)ccc2OC[C@H](C)N(C(=O)CN(C)C)C[C@@H]1C | 2
C[C@H](CO)N1C[C@H](C)[C@H](CN(C)Cc2ccc(F)cc2)Oc2ncc(-c3ccccc3)cc2C1=O | 1
COc1ccc(Oc2ccc(N/C=C3\CCCC3=O)cc2)cc1 | 36*
Cc1cc(C(=O)Nc2cccc(O)c2)co1 | 36*
COc1ccc(S(=O)(=O)Nc2ccc3c(c2)CC(=O)N([C@@H](C)CO)C[C@@H](C)[C@H](CN(C)CC2CC2)O3)cc1 | 2
CCOc1ccc(NS(=O)(=O)c2ccc(NC(=S)NC(=O)C(C)C)cc2)cc1 | -115
C[C@H](O)C#Cc1cnc2c(c1)C(=O)N([C@H](C)CO)C[C@@H](C)[C@H](CN(C)Cc1cncnc1)O2 | -1
SMILES | miR122 inh
CCCC#Cc1ccc2c(c1)O[C@H](CN(C)C(=O)CC)[C@H](C)CN([C@@H](C)CO)S2(=O)=O | -1
C[C@H]1CN([C@@H](C)CO)C(=O)c2cc(Br)cnc2O[C@H]1CN(C)CC1CCOCC1 | 12
COc1cccc(C#Cc2ccc3c(c2)O[C@H](CN(C)C(C)=O)[C@@H](C)CN([C@@H](C)CO)S3(=O)=O)c1 | -29
Cn1ncc2c(O/N=C(\N)c3ccc(C(F)(F)F)cc3)ncnc21 | 33*
C[C@@H]1CN([C@H](C)CO)C(=O)c2cc(C#Cc3cccc(F)c3)cnc2O[C@@H]1CN(C)C(=O)C1CC1 | 7
COc1ccc(C(NC(C)=O)c2cc(Cl)c3cccnc3c2O)cc1 (configuration not stated) | 72*
Cc1cc(C)cc(Oc2ccc(NC(=O)C3CC=CCC3C(=O)O)cc2)c1 (configuration not stated) | 32*
CCNc1nc(N)nc(Oc2ccc(OCCOc3ccccc3)nn2)n1 | -151
C[C@@H]1CN([C@@H](C)CO)C(=O)c2cc(-c3ccncc3)cnc2O[C@H]1CN(C)C(=O)c1ccccc1F | 1
C/C=C/c1cnc2c(c1)C(=O)N([C@H](C)CO)C[C@H](C)[C@H](CN(C)CC1CCOCC1)O2 | -4
COC(=O)c1cc(=O)n2c(-c3ccc(OC)cc3)csc2n1 | 38*
Cc1ccc(-c2cnc3c(c2)C(=O)N([C@@H](C)CO)C[C@@H](C)[C@H](CN(C)C(=O)c2ccncc2)O3)cc1 | 1
C[C@@H](O)C#Cc1ccc2c(c1)O[C@@H](CN(C)Cc1cncnc1)[C@@H](C)CN([C@@H](C)CO)S2(=O)=O | 2
CCC(=O)N(C)C[C@H]1Oc2ncc(C#CC3(O)CCCC3)cc2C(=O)N([C@H](C)CO)C[C@@H]1C | -6
C[C@@H]1CN([C@H](C)CO)C(=O)c2cc(-c3cncnc3)cnc2O[C@H]1CN(C)Cc1ccc(F)cc1 | 0
C[C@H](CO)N1C[C@H](C)[C@@H](CN(C)C(=O)Nc2ccc3c(c2)OCO3)Oc2cc(C#Cc3ccccc3)ccc2S1(=O)=O | -17
C[C@H]1CN([C@@H](C)CO)C(=O)c2cc(-c3ccc(F)cc3)cnc2O[C@@H]1CN(C)C(=O)c1cccnc1 | 10
C[C@H]1CN([C@@H](C)CO)S(=O)(=O)c2ccc(C#CC(C)(C)O)cc2O[C@@H]1CN(C)CC1CC1 | 3
COc1ccccc1S(=O)(=O)N(C)C[C@@H]1Oc2ncc(-c3ccc(C)cc3)cc2C(=O)N([C@@H](C)CO)C[C@H]1C | 4
COCC#Cc1ccc2c(c1)O[C@H](CN(C)Cc1cncnc1)[C@@H](C)CN([C@H](C)CO)S2(=O)=O | -23
O=C(Nc1ccc(F)cc1)N1CCCCN2[C@H](CO)[C@@H](c3ccc(C#Cc4ccccc4)cc3)[C@H]2C1 | 34*
CC(C)C#Cc1cnc2c(c1)C(=O)N([C@H](C)CO)C[C@H](C)[C@@H](CN(C)C(=O)c1ccccc1)O2 | 3
C[C@H](CO)N1C[C@H](C)[C@@H](CN(C)C(=O)C2CCC2)Oc2ncc(C#CC3CCCC3)cc2C1=O | -9
C[C@@H]1CN([C@@H](C)CO)S(=O)(=O)c2ccc(Br)cc2O[C@H]1CN(C)Cc1cccc(F)c1 | 7
c1ccc(CCCNCCCn2cnc3c(OCc4ccccc4)ncnc32)cc1 | 34*
CCCNC(=O)Nc1ccc2c(c1)OC[C@H](C)N(C)C[C@H](C)[C@H](OC)CN(C)C2=O | -1
C[C@H]1CN([C@@H](C)CO)C(=O)c2cc(-c3cccc(C(=O)N(C)C)c3)cnc2O[C@H]1CN(C)S(=O)(=O)c1ccc(F)cc1 | -4
C[C@H]1CN([C@@H](C)CO)C(=O)c2cc(C#CC3(O)CCCC3)cnc2O[C@@H]1CN(C)C(=O)C1CCCCC1 | 2
CNC[C@@H]1Oc2cc(C#Cc3cccc(F)c3)ccc2S(=O)(=O)N([C@@H](C)CO)C[C@H]1C | 2
Cc1ccc(NC(=O)CN(C)C(=O)Cn2ncc(Cl)c(Cl)c2=O)cc1 | 71*

Screening results as filed in PubChem.
